Test results reported in PubChem BioAssay AID977607 (Broad Institute, 2014).
Hit rate of the full screen: of about 1,500 compounds, about 460 (31%) were called active. Roughly 1% stayed inconclusive and do not appear here.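 How the source made its calls: active means curve reaches 40% activation over neutral controls at an AC40 no higher than the top valid tested concentration; inconclusive means no clear call, values can overlap the other calls; inactive means signal moving opposite to the expected increase, and the rest.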 Not all results are given here. Entries with a potency or affinity are not part of this list.

Assay: GLuc-reported insulin release enhancers, glucose-stimulated beta cells – cell-based, INS-1E, Gaussia luciferase, luminescence, cherry-pick, set 2, dose response (AID 977607);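 further: 0% = median of the plate neutral control wells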
Conditions: INS-1E GLuc insulin secretion reporter, 2-3 h, hits give high values; at 35 µM, 100% = signal doubled over neutral wells unless noted

Max activation, inactive:
Cc1ccc(NCc2cccc(B(O)O)c2)cc1 -34.5%, Cc1cccc(NCc2ccccc2)c1 -18.2% [at 0.0016 µM, 100% = signal doubled over neutral wells], COc1ccc(/C=N/Nc2nc(-c3ccc(Cl)cc3)cc(C(F)(F)F)n2)c(OC)c1 30.4%, COc1ccccc1C(=O)N/N=C(\C)CC(=O)Nc1ccc2c(c1)OCCO2 15.2% [at 0.005 µM, 100% = signal doubled over neutral wells], S=C(NCc1ccccc1)Nc1ccc2cn[nH]c2c1 -24.4% [at 0.046 µM, 100% = signal doubled over neutral wells], CCOc1ncccc1C(=O)NCc1ccc(C)cc1 -15% [at 0.046 µM, 100% = signal doubled over neutral wells], CC(Oc1ccccc1Cl)C(=O)Nc1ccc(S(=O)(=O)Nc2nccs2)cc1 (stereo not given) -19.7% [at 0.135 µM, 100% = signal doubled over neutral wells], CCOc1ncccc1C(=O)Nc1cccc(S(=O)(=O)NC2=NCCC2)c1 -12.4% [at 0.135 µM, 100% = signal doubled over neutral wells], CCOc1ncccc1C(=O)NNC(=O)c1ccccc1-n1cccc1 -7.28% [at 3.8 µM, 100% = signal doubled over neutral wells], CNC(=O)c1cc(C(=O)c2ccccc2Br)c[nH]1 25.1% [at 0.135 µM, 100% = signal doubled over neutral wells], COC(=O)CN(c1cccc(C)c1)S(=O)(=O)c1ccccc1 23.2% [at 0.42 µM, 100% = signal doubled over neutral wells], O=C(Nc1ccc(F)cc1)N1CCCCN2[C@@H](CO)[C@@H](c3ccc(C#Cc4ccccc4)cc3)[C@@H]2C1 21.6% [at 0.0016 µM, 100% = signal doubled over neutral wells], CCN(CC(=O)Nc1ccccc1OC)C(=O)C1CCCC1 -15.2% [at 3.8 µM, 100% = signal doubled over neutral wells], O=C1CC(NS(=O)(=O)c2cccs2)CN1c1cccc(F)c1 (stereo not given) -15.9% [at 11 µM, 100% = signal doubled over neutral wells], C=CCNC(=O)COc1coc(CN2CCN(C(=O)c3ccco3)CC2)cc1=O -8.4% [at 0.046 µM, 100% = signal doubled over neutral wells], CCn1ncc2c1C(=O)NC1c3ccccc3C(=O)N21 (stereo not given) -17.7% [at 0.0016 µM, 100% = signal doubled over neutral wells], c1ccc2nc3c(nc2c1)c1ccccc1n3CCN1CCOCC1 -14.9% [at 0.005 µM, 100% = signal doubled over neutral wells], CC(=O)Nc1nc(C)nc(-c2ccccc2OC(C)=O)n1 -19.4% [at 0.046 µM, 100% = signal doubled over neutral wells], O=c1c2ccccc2nc(-c2ccco2)n1/N=C/c1ccco1 -20.6% [at 0.0016 µM, 100% = signal doubled over neutral wells], O=c1c2ccccc2nc(-c2ccco2)n1Cc1ccccc1 -18.2% [at 0.046 µM, 100% = signal doubled over neutral wells], CSc1ncccc1C(=O)NCCc1ccccc1F 23.1% [at 3.8 µM, 100% = signal doubled over neutral wells], COCCOc1ccc(C(F)(F)F)cc1NC(=O)c1ccccc1F -23.9% [at 3.8 µM, 100% = signal doubled over neutral wells], O=C(NCCCNc1ccnc2cc(Cl)ccc12)c1ccccc1F -28.3%, O=S(=O)(c1cccs1)N1CN(C2CCCCC2)c2nc3ccccc3nc21 -12.2%, Cc1ccc(S(=O)(=O)N(CC(=O)Nc2ccc(C)cc2C)C(=O)N2CCN(C)CC2)cc1 42% [at 0.046 µM, 100% = signal doubled over neutral wells], Cc1ccc(OCC(=O)NNC(=O)CCC(=O)Nc2ccc(C)cc2C)cc1 -27.6% [at 3.8 µM, 100% = signal doubled over neutral wells], CC(=O)N1CCN(C(=O)COC(=O)c2ccc(S(C)(=O)=O)cc2)CC1 25.9%, CCC(=O)Nc1nnc(Sc2ccc(N(C)C)cc2)s1 -22.3% [at 0.046 µM, 100% = signal doubled over neutral wells], CCSc1nnc(NC(=O)c2csc(C)c2)s1 -21.3% [at 0.0016 µM, 100% = signal doubled over neutral wells], CCC(CC)NC(=O)CN1CCN(S(=O)(=O)c2cccs2)CC1 -15.7% [at 3.8 µM, 100% = signal doubled over neutral wells], Cc1nnc2c(NCCC(C)C)nc3ccccc3n12 -15%, Cc1ccc(-n2ncc3c2CC(C)(C)CC3NC(=O)CCCN2CCCC2=O)cc1 (stereo not given) -26.8% [at 0.046 µM, 100% = signal doubled over neutral wells], CC1(C)Cc2c(cnn2-c2ccccc2)C(NC(=O)CCN2CCCC2=O)C1 (stereo not given) -18.4%, CCCn1nc(NC(=O)c2ccco2)c2cc3ccccc3nc21 -15.7% [at 0.0016 µM, 100% = signal doubled over neutral wells], CCn1nc(NC(=O)c2ccco2)c2cc3ccccc3nc21 61.7% [at 11 µM, 100% = signal doubled over neutral wells], CCOc1ccc(CCNC(=O)CCNC(=O)c2ccco2)cc1OCC 12.9% [at 3.8 µM, 100% = signal doubled over neutral wells], CC1(C)CC(=O)C(C=NC2CC(C)(C)NC(C)(C)C2)=C(O)C1 -17.1% [at 0.005 µM, 100% = signal doubled over neutral wells], CCSc1nnc(-c2cccnc2)n1-c1ccc(C)c(Cl)c1 -13.6% [at 0.0016 µM, 100% = signal doubled over neutral wells], CN(c1ccc(C(=O)N2CCN(Cc3ccccc3)CC2)cc1)S(=O)(=O)c1ccccc1 -44.5%, O=C(CN1C(=O)CCC1=O)Nc1cccc2c1C(=O)NC2=O -14.9% [at 1.2 µM, 100% = signal doubled over neutral wells], O=C(NNC1CCN(Cc2ccccc2)CC1)c1ccccc1 -25% [at 3.8 µM, 100% = signal doubled over neutral wells], CN(Cc1ccc(OCC(O)CN(C)Cc2ccccc2)cc1)Cc1nccn1C (stereo not given) -10.6% [at 0.0016 µM, 100% = signal doubled over neutral wells], N=c1n(CCN2CCCCC2)c2ccccc2n1CC(O)COc1ccccc1 (stereo not given) -22.3% [at 1.2 µM, 100% = signal doubled over neutral wells], Cc1cccc2[nH]c3c(N4CC=C(c5ccc(F)cc5)CC4)ncnc3c12 18.7% [at 1.2 µM, 100% = signal doubled over neutral wells], FC(F)(F)c1cc(-c2ccccc2)nc(-n2cc(Cl)cn2)n1 -21.3% [at 0.015 µM, 100% = signal doubled over neutral wells], CCN(C[C@H]1N[C@@](CC)(C(=O)OC)[C@H]2C(=O)N(C)C(=O)[C@@H]12)S(=O)(=O)c1ccc(OC)cc1 -12.8% [at 0.42 µM, 100% = signal doubled over neutral wells], COc1ccc(F)cc1C(=O)C1CCCN(C(=O)c2ccc(C(C)=O)s2)C1 (stereo not given) -19.8%, COc1ccc(C(=O)C2CCCN(Cc3cccn3-c3nccs3)C2)cc1OC (stereo not given) -15.9% [at 0.005 µM, 100% = signal doubled over neutral wells], CCOC(=O)c1[nH]cnc1C(=O)NC(C)C -21.9% [at 0.135 µM, 100% = signal doubled over neutral wells], CC(C)C[C@H](NC(=O)c1nc[nH]c1C(=O)NC1CCN(C(=O)OC(C)(C)C)CC1)C(=O)OC(C)(C)C 60.6%, CN1C(=O)NC(c2ccc(O)cc2)C2=C1CN(c1ccccc1)C2=O (stereo not given) -22.4% [at 3.8 µM, 100% = signal doubled over neutral wells], CC(C)c1c(C(=O)N/N=C/c2cccc3ccccc23)nnn1-c1nonc1N -43.8%, O=C(COc1ccccc1Cl)NNC(=O)c1ccc2nc[nH]c2c1 15.8% [at 1.2 µM, 100% = signal doubled over neutral wells], COC(=O)C[C@@H]1OC[C@H](C(C)C)N1S(=O)(=O)c1ccc(C)cc1 -15.5%, O=C(COC(=O)c1ncc(Cl)c(Cl)c1Cl)NC1CCS(=O)(=O)C1 (stereo not given) -18.3%
